Inconclusive results are not listed. The source made the active and inactive calls. Unless noted, calls follow the shape of the dose curve; as a rule, active = well fitted curve in the direction sought with a large enough effect in the repeat runs; inconclusive = weak or mixed curves; inactive = no such curve, though single readings can be large; an effect the other way counts as inactive or inconclusive.
Assays:
[1] = qHTS assay to identify small molecule agonists of H2AX - cell viability counter screen (AID 1224847; calls by dose curve; also: nearly all actives have a fitted effect of over 30% in size; also: potency is read from the fitted curve at half-maximal effect)
Procedure, shortened: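 CHO-K1 cells plated overnight at 37C, then exposed 3 h at 37C to compounds at 15 concentrations (0.76% DMSO final). Viability by CellTiter-Glo luminescence after 30 min at room temperature.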

[2] = qHTS RealTime-Glo MT Cell Viability Assay in HepG2 cells - 24 hour (AID 1224867); also: nearly all actives have a fitted effect of over 50% in size; also: potency is read from the fitted curve at half-maximal effect
Procedure, shortened: (§1)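 Cells + NanoLuc/prosubstrate dispensed (600 cells/well) → 5 h at 37 C/5% CO2 → compounds in DMSO transferred → 40 h incubation at 37 C, luminescence read at 0, 8, 16, 24, 32, 40 h.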

[3] = qHTS RealTime-Glo MT Cell Viability Assay in HEK293 cells - 32 hour (AID 1224868); also: nearly all actives have a fitted effect of over 50% in size; also: potency is read from the fitted curve at half-maximal effect
Procedure, shortened: (§2)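 Tox21 10K qHTS, HEK293, 600 cells/well, RealTime-Glo reagent co-dispensed with cells; 5 h preincubation, compound by pintool, 37 C, luminescence at 0–40 h.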

[4] = A CellTox Green Cytotoxicity Assay to monitor cytotoxicity in HEK293 cells - 0 hour (AID 1224869); also: nearly all actives have a fitted effect of over 50% in size
Procedure, shortened: (§3)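 HEK293 cells, 600/well, were preincubated 5 hours and then exposed to compounds at 37 C for up to 40 hours. A cell-impermeant cyanine dye staining dead-cell DNA was read by fluorescence at 0, 8, 16, 24, 32 and 40 h time points.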

[5] = qHTS RealTime-Glo MT Cell Viability Assay in HepG2 cells - 40 hour (AID 1224870); also: nearly all actives have a fitted effect of over 50% in size; also: potency is read from the fitted curve at half-maximal effect
Procedure, shortened: (§4)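 HepG2 cells mixed with RealTime-Glo MT reagents (NanoLuc plus cell-permeant prosubstrate) were seeded at 600 cells/well, incubated 5 h at 37 C/5% CO2, then pinned with compounds in DMSO; nonlytic luminescence tracked viability during 40 h treatment.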

[6] = A CellTox Green Cytotoxicity Assay to monitor cytotoxicity in HEK293 cells - 40 hour (AID 1224871); also: nearly all actives have a fitted effect of over 45% in size; also: potency is read from the fitted curve at half-maximal effect
Procedure, shortened: as §3

[7] = qHTS RealTime-Glo MT Cell Viability Assay in HEK293 cells - 16 hour (AID 1224872); also: nearly all actives have a fitted effect of over 50% in size; also: potency is read from the fitted curve at half-maximal effect
Procedure, shortened: as §2

[8] = qHTS RealTime-Glo MT Cell Viability Assay in HepG2 cells - 8 hour (AID 1224873); also: nearly all actives have a fitted effect of over 55% in size; also: potency is read from the fitted curve at half-maximal effect
Procedure, shortened: as §4

[9] = qHTS RealTime-Glo MT Cell Viability Assay in HEK293 cells - 40 hour (AID 1224874); conditions: RealTime-Glo luminescence; max response: stronger effect = lower value; also: nearly all actives have a fitted effect of over 50% in size; also: potency is read from the fitted curve at half-maximal effect
Procedure, shortened: (§5)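 600 cells/well were plated with the nonlytic NanoLuc/prosubstrate reagent, pre-incubated 5 h, then given 23 nL of compound in DMSO. Incubation at 37 C for 40 h, with luminescence from viable-cell-reduced substrate read repeatedly from 0 h.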

[10] = A CellTox Green Cytotoxicity Assay to monitor cytotoxicity in HEK293 cells - 24 hour (AID 1224875); also: nearly all actives have a fitted effect of over 45% in size; also: potency is read from the fitted curve at half-maximal effect
Procedure, shortened: as §3

[11] = A CellTox Green Cytotoxicity Assay to monitor cytotoxicity in HepG2 cells - 16 hour (AID 1224876); also: nearly all actives have a fitted effect of over 45% in size; also: potency is read from the fitted curve at half-maximal effect
Procedure, shortened: (§6)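 HepG2 cells, 600/well, preincubated 5 h with CellTox Green dye, then exposed to Tox21 compounds in DMSO at 37 C for up to 40 h. Dead-cell DNA fluorescence read at the indicated time point.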

[12] = qHTS RealTime-Glo MT Cell Viability Assay in HepG2 cells - 32 hour (AID 1224877); also: nearly all actives have a fitted effect of over 55% in size; also: potency is read from the fitted curve at half-maximal effect
Procedure, shortened: as §1

[13] = A CellTox Green Cytotoxicity Assay to monitor cytotoxicity in HepG2 cells - 40 hour (AID 1224879); also: nearly all actives have a fitted effect of over 40% in size; also: potency is read from the fitted curve at half-maximal effect
Procedure, shortened: as §6

[14] = qHTS RealTime-Glo MT Cell Viability Assay in HEK293 cells - 0 hour (AID 1224880); also: top concentration of the series differs between compounds; nearly all actives have a fitted effect of over 45% in size
Procedure, shortened: as §5

[15] = A CellTox Green Cytotoxicity Assay to monitor cytotoxicity in HEK293 cells - 32 hour (AID 1224881); also: nearly all actives have a fitted effect of over 40% in size; also: potency is read from the fitted curve at half-maximal effect
Procedure, shortened: as §3

[16] = A CellTox Green Cytotoxicity Assay to monitor cytotoxicity in HepG2 cells - 0 hour (AID 1224882); also: nearly all actives have a fitted effect of over 35% in size
Procedure, shortened: as §6

[17] = A CellTox Green Cytotoxicity Assay to monitor cytotoxicity in HepG2 cells - 32 hour (AID 1224883); also: nearly all actives have a fitted effect of over 50% in size; also: potency is read from the fitted curve at half-maximal effect
Procedure, shortened: as §6

[18] = A CellTox Green Cytotoxicity Assay to monitor cytotoxicity in HepG2 cells - 24 hour (AID 1224878); also: nearly all actives have a fitted effect of over 45% in size; also: potency is read from the fitted curve at half-maximal effect
Procedure, shortened: as §6
% is scaled to controls: 0 for no effect and ±100 for the full control effect.

CC(=O)CC(N)=O
inactive: Potency [1] | Potency [2] | Potency [3] | Potency [4] | Potency [5] | Potency [6] | Potency [7] | Potency [8] | max response [9] 14.8% | Potency [10] | Potency [11] | Potency [12] | Potency [13] | Potency [14] | Potency [15] | Potency [16] | Potency [17]

CCc1cccc(C)c1N(C(=O)CS(=O)(=O)O)C(C)COC (centres undefined)
inactive: Potency [1] | Potency [2] | Potency [3] | Potency [4] | Potency [5] | Potency [6] | Potency [8] | max response [9] -1.03% | Potency [10] | Potency [11] | Potency [18] | Potency [13] | Potency [14] | Potency [15] | Potency [16] | Potency [17]

CC1CCC(C(C)(C)O)CC1 (centres undefined)
inactive: Potency [1] | Potency [2] | Potency [3] | Potency [4] | Potency [5] | Potency [6] | Potency [7] | Potency [8] | max response [9] 0.893% | Potency [10] | Potency [11] | Potency [12] | Potency [18] | Potency [13] | Potency [14] | Potency [15] | Potency [17]

CCCCCCCCCC[N+](C)(CCCCCCCCCC)CCC[Si](OC)(OC)OC
active: Potency [1] 50.5 µM | Potency [2] 43.6 µM | Potency [3] 27.5 µM | Potency [5] 43.6 µM | Potency [6] 43.6 µM | Potency [7] 27.5 µM | Potency [8] 49 µM | Potency [9] 27.5 µM | Potency [10] 38.9 µM | Potency [11] 43.6 µM | Potency [12] 49 µM | Potency [18] 21.9 µM | Potency [13] 19.5 µM | Potency [15] 24.5 µM | Potency [17] 21.9 µM
inactive: Potency [4] | Potency [16]

Cc1cccc(C)c1C
inactive: Potency [1] | Potency [2] | Potency [3] | Potency [4] | Potency [5] | Potency [6] | Potency [8] | max response [9] 4% | Potency [10] | Potency [11] | Potency [12] | Potency [18] | Potency [13] | Potency [14] | Potency [16] | Potency [17]

NC(=O)C1CO1 (centres undefined)
inactive: Potency [1] | Potency [2] | Potency [3] | Potency [4] | Potency [5] | Potency [6] | Potency [7] | Potency [8] | max response [9] 3.16% | Potency [10] | Potency [11] | Potency [12] | Potency [18] | Potency [13] | Potency [14] | Potency [15] | Potency [16] | Potency [17]

CN1CCN(C)CC1
inactive: Potency [1] | Potency [2] | Potency [3] | Potency [4] | Potency [5] | Potency [6] | Potency [7] | Potency [8] | max response [9] 7.77% | Potency [10] | Potency [11] | Potency [12] | Potency [18] | Potency [13] | Potency [14] | Potency [15] | Potency [16] | Potency [17]

C=C(C)CCO
inactive: Potency [1] | Potency [2] | Potency [3] | Potency [4] | Potency [5] | Potency [7] | Potency [8] | max response [9] 1.14% | Potency [10] | Potency [11] | Potency [13] | Potency [14] | Potency [15] | Potency [16] | Potency [17]
